Source: PubChem BioAssay
The list is not random: actives were taken first. Their share in the collection is about 21%.
Shiga toxin inh – inhibitors of Shiga toxin in Vero cells; Vero cells, Shiga toxin protein synthesis inhibition reporter; inhibition, % at 38.7 µM; hit rate 9.2% among 290,000; in the data active = inhibition mostly above about 28%, no sharp cut-off; inactive = mostly below about 43%; note: 0% is about no effect
NS1 function inh – influenza NS1 inhibition | Potency, µM (series often up to 46.1 µM), without a hit: top-dose activity, positive = more growth | AID 2326 | hit rate 0.4% among 270,000; calls by dose curve; note: potency is the fitted concentration of half-maximal effect; actives are rising curves; nearly all actives have a fitted effect of over 50% in size
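Read-out: OD600 growth recovery of NS1-expressing budding yeast. Cells grown overnight at 30C in -URA glucose medium, washed, resuspended and diluted 1:100 in 2% galactose assay medium, pH 6.0. Same strain lacking NS1 served as positive control.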
Pf growth 96h – P. falciparum growth inhibition at 96 hours. P. falciparum luciferase reporter growth, 96 h. Potency, µM (series often up to 28.7 µM), for the others: at the top dose activity change, negative = inhibition, hits mostly inhibitors. hit rate 6.9% among 320,000. AID 504834; note: potency is the fitted concentration of half-maximal effect; % is set by controls: 0 for no effect and ±100 for the full control effect
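Delayed-death screen, second-generation endpoint: infected erythrocytes, 2% hematocrit, 0.05% parasitemia final; 96 hours at 37 C, 5% CO2; luciferase detection reagent; luminescence decrease equals reduced growth.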
Cycloheximide cs – counter-screen for Shiga toxin inhibitors: cycloheximide protein synthesis inhibition; cell reporter, cycloheximide protein synthesis inhibition counterscreen; max response, %; hit rate 12% among 300,000; AID 2314; in the data active = max response mostly above about 13%, no sharp cut-off; inactive = mostly below about 14%; note: read at 38.3 µM for the half of the compounds with a filed dose; 0% is about no effect
Giardia FBPA inh – Giardia lamblia aldolase inhibition; A8B2U2; purified Giardia FBPA; Potency, µM (highest dose often 59.6 µM), without a hit: top-dose activity, negative = inhibition, hits mostly inhibitors; hit rate 0.71% among 290,000; note: potency is the fitted concentration of half-maximal effect; % is set by controls: 0 for no effect and ±100 for the full control effect; nearly all actives have a fitted effect of over 55% in size
Target sequence (A8B2U2 whole entry, looked up): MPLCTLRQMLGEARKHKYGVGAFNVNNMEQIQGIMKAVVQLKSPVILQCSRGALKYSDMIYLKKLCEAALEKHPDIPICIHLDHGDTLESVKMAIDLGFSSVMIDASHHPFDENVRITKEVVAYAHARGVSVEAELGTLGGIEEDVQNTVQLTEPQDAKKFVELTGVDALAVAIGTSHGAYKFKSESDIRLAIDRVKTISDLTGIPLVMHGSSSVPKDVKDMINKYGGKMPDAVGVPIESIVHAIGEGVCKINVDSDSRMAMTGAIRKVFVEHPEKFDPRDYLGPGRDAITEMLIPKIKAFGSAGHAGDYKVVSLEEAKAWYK
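40 nM FBPA preincubated 10 min at RT with compound (up to 57.5 uM final), then substrate plus GAPDH/TPI/NAD/arsenate coupling and diaphorase/resazurin added. Fluorescence read after 20 min at RT, 525/598 nm.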
Pf growth 48h – inhibits P. falciparum growth in the first generation, 48 h. Potency, µM (series often up to 28.7 µM), for the others: at the highest dose activity change, negative = inhibition, most hits filed as inhibitors. P. falciparum luciferase growth in erythrocytes, 48 h. hit rate 5.9% among 310,000; note: potency is the fitted concentration of half-maximal effect; % is set by controls: 0 for no effect and ±100 for the full control effect
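First compound was added to culture medium, then infected red cells at 0.1% parasitemia and 2% hematocrit (final). After incubation at 37 C under 5% CO2, luciferase detection reagent was dispensed and light output recorded.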
* hit, by the source's call; i = inactive; ? = inconclusive; . = not tested or not shown; [ ] = remark or other dose. Unless noted, calls come from the whole dose curve; as a rule, active = well fitted curve in the direction sought with a large enough effect; inconclusive = small, poorly fitted or top-dose-only effect, or another doubt; inactive = no such curve, though single readings can be large; an effect the other way counts as inactive or inconclusive.

SMILES | Shiga toxin inh | NS1 function inh | Pf growth 96h | Cycloheximide cs | Giardia FBPA inh | Pf growth 48h
O=C(CSc1nc(C(F)(F)F)cc(=O)[nH]1)N1CCCC1 | . | . | 0% | . | . | -3%
Oc1ccc(Br)cc1-c1nc2cnccn2c1NC1CCCCC1 | -6 | -151% | . | -6 | -7% | 3.3µM*
CCCc1cc(=O)oc2cc(C)cc(OCC(=O)NC3CC3)c12 | -4 | 4% | 2.1µM* | -6 | 11% | 1.7µM*
COc1ccccc1NC(=O)Cc1coc2cc(C)ccc12 | 24 | -58% | -26% | 24* | 1% | .
CC(=O)Nc1ccc(C(=O)Nc2cc(C)on2)cc1 | 44* | -1% | 18% | 32* | 3% | 63%
Cc1ccc(CSCC(=O)NCc2ccco2)cc1 | 25 | . | ? | 11 | 3% | ?
Nc1ccc(C(=O)OCc2nc3cc4ccccc4cc3[nH]2)cc1 | 48* | . | 25% | 14 | -20% | -6%
COc1ccc(CC(=O)NNC(=O)c2ccco2)cc1OC | 4 | 9% | -2% | -5 | 7% | 20%
O=C(Nc1ccc(Cl)c([N+](=O)[O-])c1)Nc1nc2ccccc2s1 | 22 | 6% | 10µM* | 4 | 5% | ?
CCCCn1c(C)cc2c(c1=O)C1O[C@](CCCC)(Cc3cc(C#N)ccc31)O2 | i | 21% | 19%[5.75 µM] | 0 | -6%[12.9 µM] | ?
CCOC(=O)C1CCN(S(=O)(=O)c2ccc3c(c2)CC(=O)N3C)CC1 | -7 | ? | -6% | -3 | -29% | 2.1µM*
O=C(/C=C/c1ccccc1)N1CCN(c2ccc([N+](=O)[O-])c(N3CCOCC3)c2)CC1 | -11 | -35% | 10µM* | -2 | -9% | ?
O=C(CNc1cccc(S(=O)(=O)N2CCCC2)c1)Nc1cccc(F)c1 | . | . | 10µM* | . | . | 3.7µM*
Cc1nc(C(C)NC(=O)c2cc(COc3ccc(F)c(F)c3)on2)cs1 (stereo not given) | 9 | -12% | -27% | 18* | . | -10%
O=C(COc1cc2oc(=O)c3c(c2cc1Cl)CCC3)Nc1ccc(CN2CCOCC2)cc1 | -5 | -5% | 15% | 3 | 1% | 11%
O=C(c1ccc(-n2cccc2)cc1)N1CCCCC1 | 49 | . | 78% | 26* | 11% | 57%
O=C(NNC(=S)NC(=O)c1ccccc1)c1ccc(O)cc1 | 13 | -13% | ? | 7 | -3% | .
Cc1ccc2[nH]c(C(=O)N/N=C/c3ccccc3C(=O)O)c(-c3ccccc3)c2c1 | -2 | ? | 0.74µM* | -6 | 13% | -20%[0.00184 µM]
Cc1cc(N2CCN(C)CC2)nc2ccc(NC(=S)N3CCN(c4ccc(F)cc4)CC3)cc12 | -32 | . | 3.7µM* | -4 | 0% | -17%
CCOC(=O)C1=C(C)NC(=O)NC1c1ccc(OCC(=O)N2CCCCC2)cc1 (stereo not given) | -12 | 3% | 3% | -4 | -2% | 2%
Cc1cc(C)c(N(Cc2ccccc2)S(=O)(=O)c2ccc(OCCNC(=O)c3cc4ccccc4o3)cc2)c(C(=O)NO)c1 | -3 | . | . | -8 | 6% | .
CCOC(=O)c1c(C)[nH]c(C(=O)OCCOc2ccc(Cl)cc2)c1C | -7 | 8% | 63% | 0 | -1% | 34%
O=C(NCc1ccc2c(c1)OCO2)NC12CC3CC(CC(C3)C1)C2 | -2 | . | -14% | 11 | 0% | ?
CC1CN(c2nc3c(c(=O)n(Cc4ccc(Cl)c(Cl)c4)c(=O)n3C)n2C)CC(C)O1 (stereo not given) | -22 | -118% | . | -2 | -10% | 6.6µM*
CCOC(=O)C1CCN(C(=O)c2cc3ccccc3oc2=O)CC1 | 19 | . | 1% | 4 | 4% | 36%
SMILES | Shiga toxin inh | NS1 function inh | Pf growth 96h | Cycloheximide cs | Giardia FBPA inh | Pf growth 48h
O=C(Nc1ccc(Cl)cc1)c1ccco1 | 55 | -21% | 5.2µM* | 33* | 0% | 131%
Cc1cc(C)n(CCCNC(=O)c2cc(COc3ccc(C)c(C)c3)on2)n1 | -24 | -10% | 25% | 4 | . | -17%
Cc1cc2c(cc1S(=O)(=O)NCCc1ccc(Cl)cc1)OCC(=O)N2 | -2 | -4% | ? | -1 | 1% | 6%
O=C(CN1C(=O)c2cccc([N+](=O)[O-])c2C1=O)OCC(=O)N1CCCCC1 | . | . | 3% | . | . | 31%
CCN(Cc1nc(-c2ccc(Cl)cc2)no1)CC1CCCO1 (stereo not given) | 17 | 2% | ? | 14* | 2% | 30%
Cc1cccc(NC(=O)c2ccc(CN3CCN(Cc4ccccc4)CC3)cc2)c1 | 36 | 4% | 15% | 27* | 1% | ?
O=C(NCc1cccc(Cl)c1)c1ccc(N2CC3CC(C2)c2cccc(=O)n2C3)c(NC(=O)c2cccnc2)c1 (stereo not given) | -6 | -10% | -14% | -3 | ? | ?
COc1ccc(C2=CC(c3cc(OC)c(OC)c(OC)c3)NC(=S)N2)cc1 (stereo not given) | -17 | 17% | . | -5 | -3% | ?
CCCC(=O)NC(NC(=S)Nc1ccc(S(N)(=O)=O)cc1)C(Cl)(Cl)Cl (stereo not given) | -12 | 0% | ? | -1 | -14% | -21%
O=C1Cc2ccccc2Sc2cc(OCCCN3CCCCC3)ccc21 | -4 | -11% | ? | -1 | -26% | ?
Cc1cc(C(=O)Nc2sc3c(c2C#N)CCCCC3)cs1 | 60* | -3% | 3% | 29* | -23% | 257%
O=C(N/N=C/c1ccccc1[N+](=O)[O-])c1ccc2c(c1)OCCO2 | 61* | 4% | 202% | 33* | -8% | 115%
COc1ccc(N2C(=O)c3ccccc3NC2c2ccccc2O)cc1 (stereo not given) | 57* | -1% | 1% | 43* | 9% | 197%
CCN(Cc1ccccc1)C(=O)c1ccc(Cl)cc1[N+](=O)[O-] | -11 | . | ? | -6 | 0% | -15%
CN(C)c1cccc(C(=O)NNC(=S)NC2CC3CCC2C3)c1 (stereo not given) | 56* | . | 97% | 32* | 13% | 21%
COc1ccc(Nc2nc(-c3ccccc3)nc3ccccc23)cc1S(=O)(=O)N1CCOCC1 | -2 | ? | 13µM* | 1 | -11% | ?
CCOc1ccc(-c2nc(N)ncc2Oc2ccccc2Br)c(O)c1 | 13 | 5% | 3.3µM* | 8 | -5% | .
CCc1nc(SCc2ccccc2)n[nH]1 | 58* | -15% | 12% | 25* | 1% | 42%
CC(C)C[C@H](NC(=O)c1nc[nH]c1C(=O)NCCCCCNC(=O)OC(C)(C)C)C(=O)OCc1ccccc1 | -9 | 25% | 9.3µM* | 7 | ? | ?
